Assay results published in PubChem BioAssay (NCI).
About 79,000 compounds went through this panel and 15% of them were active in at least one assay; those are over-represented in the sample as a whole. The source made the active and inactive calls. No stated cut-off is given here; in the data, active means growth inhibition above about 70%; inactive means the rest.

Key:
[1] = NCI Yeast Anticancer Drug Screen. Data for the rad52 strain (AID 147);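 further: 0% = growth of vehicle-treated control cultures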; settings: S. cerevisiae rad52 mutant growth inhibition, hits give high values
Outline: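 Screen used a yeast mutant impaired in DNA repair. After compound exposure, growth was measured. Values reflect inhibition compared with vehicle-treated cells.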

[2] = NCI Yeast Anticancer Drug Screen. Data for the wt1 strain (AID 149);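 further: 0% = growth of vehicle-treated wt1 cultures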; settings: S. cerevisiae wt1 strain (SPY 50644) growth inhibition, hits give high values
Outline: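 Measured: growth of wt1 yeast under compound versus vehicle treatment, reported as inhibition.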

[3] = NCI Yeast Anticancer Drug Screen. Data for the rad50EPP+ strain (AID 151);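 further: 0% = growth of vehicle-treated control cultures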; settings: S. cerevisiae rad50 mutant strain, hits give high values
Outline: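 Exposing the rad50EPP+ strain to each compound, growth was compared with vehicle-only cultures to give inhibition.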

[4] = NCI Yeast Anticancer Drug Screen. Data for the mgt1 strain (AID 153); settings: S. cerevisiae mgt1 mutant growth inhibition, hits give high values
Outline: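 Genetically defined yeast (mgt1) treated with compound; inhibition of growth expressed against vehicle-treated controls.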

[5] = NCI Yeast Anticancer Drug Screen. Data for the rad50 strain (AID 155);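 further: 0% = growth of vehicle-only cultures of the same strain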; settings: S. cerevisiae rad50 strain growth inhibition, hits give high values
Outline: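 Growth of the mutant yeast was measured after compound exposure and referenced to vehicle-treated cultures.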

[6] = NCI Yeast Anticancer Drug Screen. Data for the mec2-1 strain (AID 157); settings: S. cerevisiae mec2-1 strain, hits give high values
Outline: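 Readout is yeast growth inhibition, normalised to vehicle-treated controls, in the mec2-1 strain exposed to compound.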

[7] = NCI Yeast Anticancer Drug Screen. Data for the rad14 strain (AID 159);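 further: 0% = growth of vehicle-treated control cultures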; settings: S. cerevisiae rad14 strain growth inhibition, hits give high values
Outline: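 Here, inhibition of yeast growth was measured after compound exposure, using a strain with a genetic defect in DNA damage repair and vehicle-treated cultures as the reference.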

[8] = NCI Yeast Anticancer Drug Screen. Data for the sgs1 mgt1 strain (AID 161);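 further: 0% = growth of cultures given vehicle only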; settings: S. cerevisiae sgs1 mgt1 strain, hits give high values
Outline: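 Percent growth inhibition was derived by comparing compound-exposed mutant yeast with vehicle-exposed cultures. The strain carries alterations in DNA damage repair.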

[9] = NCI Yeast Anticancer Drug Screen. Data for the CLN2oe strain (AID 163);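 further: 0% = growth of vehicle-only control cultures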; settings: S. cerevisiae CLN2oe strain, hits give high values
Outline: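 Values reflect how much compound exposure reduced yeast growth, referenced to vehicle-exposed cells. Assay organism is a strain with a defined genetic change affecting cell-cycle control.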

[10] = NCI Yeast Anticancer Drug Screen. Data for the cln2 rad14 strain (AID 165);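 further: 0% = growth equal to vehicle treated cultures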; settings: S. cerevisiae cln2 rad14 strain, hits give high values
Outline: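 Relative to vehicle controls, growth inhibition of compound-treated cln2 rad14 yeast was recorded.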

[11] = NCI Yeast Anticancer Drug Screen. Data for the bub3 strain (AID 167); settings: S. cerevisiae bub3 mutant strain, hits give high values
Outline: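 Whole-cell yeast assay. The mutant strain was incubated with compounds, and growth inhibition was determined by comparison with vehicle-treated cells.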

[12] = NCI Yeast Anticancer Drug Screen. Data for the wt2 strain (AID 169);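 further: 0% = growth of vehicle-treated yeast cultures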; settings: S. cerevisiae wt2 strain growth inhibition, hits give high values
Outline: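 Values express reduction in yeast growth under compound treatment, referenced to vehicle-treated cells.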

[13] = NCI Yeast Anticancer Drug Screen. Data for the mlh1 strain (AID 171);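 further: 0% = growth of vehicle-treated control cultures of the same strain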; settings: S. cerevisiae mlh1 strain growth inhibition, hits give high values
Outline: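 Steps: expose the defined-mutant yeast strain to compound; expose a parallel culture to vehicle; measure growth; express compound effect as inhibition relative to the vehicle culture.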

[14] = NCI Yeast Anticancer Drug Screen. Data for the sgs1 strain (AID 173);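 further: 0% = growth of vehicle-only control cultures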; settings: S. cerevisiae sgs1 mutant, hits give high values
Outline: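 Treat defined-mutant yeast with compound; measure growth; calculate inhibition relative to vehicle-treated cells.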

[15] = NCI Yeast Anticancer Drug Screen. Data for the mlh1 rad18 strain (AID 175); settings: S. cerevisiae mlh1 rad18 strain growth inhibition, hits give high values
Outline: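 Test agents were incubated with a yeast strain of defined genotype (DNA damage repair defect). Inhibition of growth was derived by comparison with vehicle-exposed cultures.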

[16] = NCI Yeast Anticancer Drug Screen. Data for the rad18 strain (AID 177); settings: S. cerevisiae rad18 mutant growth inhibition, hits give high values
Outline: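 A genetically defined yeast mutant impaired in DNA damage repair was treated with test compounds, then its growth was measured against cultures receiving vehicle alone.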

[17] = at 5.0 µM (retest, dose inferred, filed as 0.5)
[18] = at 50.0 µM (retest, dose inferred, filed as 5.0)

Measured: growth inhibition

CC1CC[C@]2(C(=O)O)CCC3(C)C(=CC(=O)C4[C@@]5(C)CCC(=O)C(C)(C)C5CC[C@]43C)[C@@H]2[C@H]1C (stereo partly drawn)
inactive: [1]; at 1.2 µM 29% | [1]; at 3.7 µM 43% | [2]; at 1.2 µM 9% | [2]; at 3.7 µM 20% | [3]; at 1.2 µM 9% | [3]; at 3.7 µM 21% | [3]; at 11.0 µM 28% | [3]; at 33.0 µM 18% | [3]; at 100.0 µM 30% | [4]; at 1.2 µM 4% | [4]; at 3.7 µM 9% | [5]; at 1.2 µM 20% | [5]; at 3.7 µM 46% | [5]; [17] 4% | [6]; at 1.2 µM -2% | [6]; at 3.7 µM 38% | [6]; [17] 26% | [7]; at 1.2 µM -19% | [7]; at 3.7 µM -13% | [8]; [17] 7% | [9]; at 1.2 µM 1% | [9]; at 3.7 µM 37% | [10]; [17] 65% | [11]; at 1.2 µM 12% | [11]; at 3.7 µM 29% | [11]; [17] 58% | [12]; at 1.2 µM 12% | [12]; at 3.7 µM 13% | [13]; at 1.2 µM 14% | [13]; at 3.7 µM 14% | [14]; at 1.2 µM 29% | [14]; at 3.7 µM 30% | [15]; [17] 35% | [16]; at 1.2 µM 15% | [16]; at 3.7 µM 34%
active: [1]; at 11.0 µM 91% | [1]; at 33.0 µM 98% | [1]; at 100.0 µM 97% | [2]; at 11.0 µM 93% | [2]; at 33.0 µM 98% | [2]; at 100.0 µM 97% | [4]; at 11.0 µM 88% | [4]; at 33.0 µM 97% | [4]; at 100.0 µM 97% | [5]; at 11.0 µM 92% | [5]; at 33.0 µM 98% | [5]; [18] 97% | [5]; at 50.0 µM 90.8% | [5]; at 100.0 µM 97% | [6]; at 11.0 µM 88% | [6]; at 33.0 µM 95% | [6]; [18] 97% | [6]; at 50.0 µM 91.5% | [6]; at 100.0 µM 95% | [7]; at 11.0 µM 77% | [7]; at 33.0 µM 95% | [7]; at 100.0 µM 96% | [8]; [18] 96% | [8]; at 50.0 µM 89.8% | [9]; at 11.0 µM 92% | [9]; at 33.0 µM 97% | [9]; at 100.0 µM 97% | [10]; [18] 98% | [10]; at 50.0 µM 90.7% | [11]; at 11.0 µM 88% | [11]; at 33.0 µM 96% | [11]; [18] 97% | [11]; at 50.0 µM 91.7% | [11]; at 100.0 µM 96% | [12]; at 11.0 µM 88% | [12]; at 33.0 µM 98% | [12]; at 100.0 µM 97% | [13]; at 11.0 µM 83% | [13]; at 33.0 µM 96% | [13]; at 100.0 µM 96% | [14]; at 11.0 µM 91% | [14]; at 33.0 µM 98% | [14]; at 100.0 µM 97% | [15]; [18] 97% | [15]; at 50.0 µM 90.7% | [16]; at 11.0 µM 93% | [16]; at 33.0 µM 97% | [16]; at 100.0 µM 97%
